Data on 1 sequence can be found in article PMC7862700, “An all-to-all approach to the identification of sequence-specific readers for epigenetic DNA modifications on cytosine”.

What all share (assay): DAPPL (digital affinity profiling via proximity ligation, sequencing); 10 mM Tris-HCl pH 7.5, 50 mM NaCl, 1 mM DTT, 4% glycerol, room temperature, 30 min; GST-TFs on glutathione beads, 16-mer random dsDNA library, 0.1% formaldehyde crosslink after washing; high values mean tight binding
One assay deals with T1, FEV (Homo sapiens, UniProt Q99581 1-238).
T1 sequence: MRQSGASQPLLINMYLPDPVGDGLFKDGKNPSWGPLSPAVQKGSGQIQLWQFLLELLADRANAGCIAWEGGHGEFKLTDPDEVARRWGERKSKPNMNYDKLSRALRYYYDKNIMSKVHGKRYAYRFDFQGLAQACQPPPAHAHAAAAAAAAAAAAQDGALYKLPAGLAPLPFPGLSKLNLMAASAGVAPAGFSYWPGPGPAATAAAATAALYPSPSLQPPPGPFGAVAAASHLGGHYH
The conditions noted are these: protein: recombinant; tags: N-terminal GST; dsDNA, one strand shown. A digest of the protocol: (§1)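 Yeast served to express human transcription factors as GST fusions, which were then captured on glutathione beads and labelled with DNA barcodes. Pooled with a tag-only sample, they were incubated with 200 nmole of a 16-mer random double-stranded DNA library for 30 min at room temperature in Tris/NaCl/DTT/glycerol buffer, washed, crosslinked with 0.1% formaldehyde, ligated by proximity, amplified by PCR and sequenced. Dividing each hexamer's read frequency for a factor by its frequency for the tag-only sample gives the binding signal.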

The next assay addresses ETV5 (Homo sapiens, UniProt P41161 1-510). The conditions noted are these: protein: recombinant; tags: N-terminal GST; dsDNA, one strand shown. A digest of the protocol: as §1
A further assay addresses HSF1 (Homo sapiens, UniProt Q00613 1-529). The conditions noted are these: protein: recombinant; tags: N-terminal GST; chain copies: 3; dsDNA, one strand shown. A digest of the protocol: as §1
The target in another assay is T2, SPIC (Homo sapiens, UniProt Q8N5J4 1-248).
T2 sequence: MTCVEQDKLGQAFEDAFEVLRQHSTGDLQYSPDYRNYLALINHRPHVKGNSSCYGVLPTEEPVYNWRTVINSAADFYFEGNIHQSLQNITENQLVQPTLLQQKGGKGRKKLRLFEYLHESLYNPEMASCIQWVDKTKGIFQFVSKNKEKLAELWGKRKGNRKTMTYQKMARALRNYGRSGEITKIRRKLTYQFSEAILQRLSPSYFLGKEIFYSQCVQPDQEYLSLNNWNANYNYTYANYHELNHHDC
The conditions noted are these: protein: recombinant; tags: N-terminal GST; dsDNA, one strand shown. The essentials:
as §1

The target of a further assay is ELF4 (Homo sapiens, UniProt Q99607 1-663). The conditions noted are these: protein: recombinant; tags: N-terminal GST; dsDNA, one strand shown. The essentials:
as §1

For a further assay, the target named is T3, ELK4 (Homo sapiens, UniProt P28324-2 1-405).
T3 sequence: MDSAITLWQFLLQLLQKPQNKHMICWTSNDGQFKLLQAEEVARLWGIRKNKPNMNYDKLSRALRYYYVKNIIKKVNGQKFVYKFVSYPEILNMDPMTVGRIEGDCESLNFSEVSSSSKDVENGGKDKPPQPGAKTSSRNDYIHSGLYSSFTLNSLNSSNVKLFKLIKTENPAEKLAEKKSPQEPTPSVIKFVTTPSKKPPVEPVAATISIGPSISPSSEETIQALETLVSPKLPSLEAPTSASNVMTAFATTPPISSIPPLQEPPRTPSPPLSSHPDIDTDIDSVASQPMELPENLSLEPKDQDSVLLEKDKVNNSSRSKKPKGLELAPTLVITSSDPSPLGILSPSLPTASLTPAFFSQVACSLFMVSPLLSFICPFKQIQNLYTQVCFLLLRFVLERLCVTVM
The conditions noted are these: protein: recombinant; tags: N-terminal GST; dsDNA, one strand shown. A digest of the protocol:
as §1

For a further assay, the target named is T4, ETV2 (Homo sapiens, UniProt O00321 1-342).
T4 sequence: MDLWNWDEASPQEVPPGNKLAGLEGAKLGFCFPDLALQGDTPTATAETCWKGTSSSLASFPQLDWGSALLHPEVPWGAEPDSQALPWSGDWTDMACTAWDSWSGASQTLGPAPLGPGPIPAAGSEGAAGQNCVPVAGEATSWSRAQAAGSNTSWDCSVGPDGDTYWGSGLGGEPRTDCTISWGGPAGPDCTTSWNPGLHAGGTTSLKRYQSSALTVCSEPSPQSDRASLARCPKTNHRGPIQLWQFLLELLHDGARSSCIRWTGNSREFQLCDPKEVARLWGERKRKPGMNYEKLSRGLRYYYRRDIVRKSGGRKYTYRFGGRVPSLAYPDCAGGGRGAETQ
The conditions noted are these: protein: recombinant; tags: N-terminal GST; dsDNA, one strand shown. The essentials: as §1

For another assay, the target named is T5, ELF3 (Homo sapiens, UniProt P78545 1-371).
T5 sequence: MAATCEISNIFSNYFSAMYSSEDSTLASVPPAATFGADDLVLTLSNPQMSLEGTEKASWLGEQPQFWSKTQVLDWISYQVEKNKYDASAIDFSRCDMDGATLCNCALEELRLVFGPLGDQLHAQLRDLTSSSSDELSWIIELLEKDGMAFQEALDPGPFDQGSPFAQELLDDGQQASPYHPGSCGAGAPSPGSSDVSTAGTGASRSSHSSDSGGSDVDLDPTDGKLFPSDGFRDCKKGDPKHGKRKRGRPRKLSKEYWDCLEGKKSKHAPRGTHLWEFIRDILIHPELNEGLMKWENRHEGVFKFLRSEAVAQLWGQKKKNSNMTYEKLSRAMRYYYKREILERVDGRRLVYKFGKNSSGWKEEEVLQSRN
The conditions noted are these: protein: recombinant; tags: N-terminal GST; dsDNA, one strand shown. The essentials:
as §1

In another assay the target is CRX (Homo sapiens, UniProt O43186 1-299). The conditions noted are these: protein: recombinant; tags: N-terminal GST; dsDNA, one strand shown. The essentials:
as §1

For a further assay, the target named is ETV1 (Homo sapiens, UniProt P50549 1-477). The conditions noted are these: protein: recombinant; tags: N-terminal GST; dsDNA, one strand shown. The essentials:
as §1

A further assay concerns the target T6, ERF (Homo sapiens, UniProt P50548 1-548).
T6 sequence: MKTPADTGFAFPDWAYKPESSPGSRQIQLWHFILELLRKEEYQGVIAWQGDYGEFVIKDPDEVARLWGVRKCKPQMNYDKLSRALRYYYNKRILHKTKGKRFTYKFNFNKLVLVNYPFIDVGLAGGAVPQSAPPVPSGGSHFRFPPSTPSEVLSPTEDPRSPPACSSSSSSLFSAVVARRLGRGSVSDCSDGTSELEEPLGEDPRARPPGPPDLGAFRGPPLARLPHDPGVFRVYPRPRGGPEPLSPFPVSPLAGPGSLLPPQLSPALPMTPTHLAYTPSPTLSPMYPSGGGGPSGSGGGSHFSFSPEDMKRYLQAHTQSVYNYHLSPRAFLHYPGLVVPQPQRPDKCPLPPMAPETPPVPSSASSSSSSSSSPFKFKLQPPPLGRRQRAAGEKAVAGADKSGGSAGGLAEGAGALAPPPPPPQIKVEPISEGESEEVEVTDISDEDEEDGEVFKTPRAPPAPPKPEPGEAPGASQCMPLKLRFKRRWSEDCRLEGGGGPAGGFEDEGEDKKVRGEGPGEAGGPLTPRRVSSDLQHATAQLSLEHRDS
The conditions noted are these: protein: recombinant; tags: N-terminal GST; dsDNA, one strand shown. A digest of the protocol:
as §1

The target in another assay is T7, ETV3L (Homo sapiens, UniProt Q6ZN32 1-361).
T7 sequence: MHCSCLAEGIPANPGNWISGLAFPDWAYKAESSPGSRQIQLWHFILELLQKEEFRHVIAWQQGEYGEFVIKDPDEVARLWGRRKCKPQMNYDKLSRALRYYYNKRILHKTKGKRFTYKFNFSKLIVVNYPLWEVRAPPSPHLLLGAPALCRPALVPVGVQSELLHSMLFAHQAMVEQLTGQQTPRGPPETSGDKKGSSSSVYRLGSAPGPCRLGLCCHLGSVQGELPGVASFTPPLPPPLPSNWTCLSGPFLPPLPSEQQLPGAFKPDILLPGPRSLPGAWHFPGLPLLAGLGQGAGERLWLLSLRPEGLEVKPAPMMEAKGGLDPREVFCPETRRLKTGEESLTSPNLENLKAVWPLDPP
The conditions noted are these: protein: recombinant; tags: N-terminal GST; dsDNA, one strand shown. The essentials:
as §1

Another assay deals with T8, ETS2 (Homo sapiens, UniProt P15036 1-469).
T8 sequence: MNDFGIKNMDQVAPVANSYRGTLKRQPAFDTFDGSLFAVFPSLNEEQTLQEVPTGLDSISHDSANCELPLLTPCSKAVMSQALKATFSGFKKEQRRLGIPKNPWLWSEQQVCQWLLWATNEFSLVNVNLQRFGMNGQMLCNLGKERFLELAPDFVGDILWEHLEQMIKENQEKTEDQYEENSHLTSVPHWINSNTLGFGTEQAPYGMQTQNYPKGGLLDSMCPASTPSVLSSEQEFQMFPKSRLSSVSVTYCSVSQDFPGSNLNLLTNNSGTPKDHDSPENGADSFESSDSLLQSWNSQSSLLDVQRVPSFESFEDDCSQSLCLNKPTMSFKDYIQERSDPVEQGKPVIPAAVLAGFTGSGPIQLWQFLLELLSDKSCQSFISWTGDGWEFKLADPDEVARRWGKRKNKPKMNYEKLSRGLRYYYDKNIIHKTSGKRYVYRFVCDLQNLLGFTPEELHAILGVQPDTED
The conditions noted are these: protein: recombinant; tags: N-terminal GST; dsDNA, one strand shown. The essentials: as §1

The next assay concerns the target T9, SPDEF (Homo sapiens, UniProt O95238 1-335).
T9 sequence: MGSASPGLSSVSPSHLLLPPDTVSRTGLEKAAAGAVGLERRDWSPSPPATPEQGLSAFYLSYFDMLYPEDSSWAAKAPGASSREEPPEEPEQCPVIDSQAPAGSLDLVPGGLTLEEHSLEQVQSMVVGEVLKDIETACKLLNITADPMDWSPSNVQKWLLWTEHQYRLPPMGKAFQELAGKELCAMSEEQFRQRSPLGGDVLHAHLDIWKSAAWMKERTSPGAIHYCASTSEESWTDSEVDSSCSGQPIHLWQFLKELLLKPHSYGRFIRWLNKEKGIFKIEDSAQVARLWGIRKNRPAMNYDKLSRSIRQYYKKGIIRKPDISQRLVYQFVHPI
The conditions noted are these: protein: recombinant; tags: N-terminal GST; dsDNA, one strand shown. The essentials: as §1

For another assay, the target named is T10, ETV7 (Homo sapiens, UniProt Q9Y603 1-341).
T10 sequence: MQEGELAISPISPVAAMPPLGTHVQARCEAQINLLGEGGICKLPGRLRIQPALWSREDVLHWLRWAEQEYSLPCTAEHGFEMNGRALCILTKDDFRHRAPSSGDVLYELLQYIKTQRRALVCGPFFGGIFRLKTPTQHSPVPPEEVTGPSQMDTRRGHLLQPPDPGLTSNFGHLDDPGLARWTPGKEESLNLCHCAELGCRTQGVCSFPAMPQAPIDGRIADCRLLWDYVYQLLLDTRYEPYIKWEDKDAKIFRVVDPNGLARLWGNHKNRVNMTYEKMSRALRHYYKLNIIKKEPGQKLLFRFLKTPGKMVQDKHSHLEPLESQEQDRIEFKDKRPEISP
The conditions noted are these: protein: recombinant; tags: N-terminal GST; dsDNA, one strand shown. A digest of the protocol: as §1

In a further assay the target is T11, ELF5 (Homo sapiens, UniProt Q9UKW6-2 1-255).
T11 sequence: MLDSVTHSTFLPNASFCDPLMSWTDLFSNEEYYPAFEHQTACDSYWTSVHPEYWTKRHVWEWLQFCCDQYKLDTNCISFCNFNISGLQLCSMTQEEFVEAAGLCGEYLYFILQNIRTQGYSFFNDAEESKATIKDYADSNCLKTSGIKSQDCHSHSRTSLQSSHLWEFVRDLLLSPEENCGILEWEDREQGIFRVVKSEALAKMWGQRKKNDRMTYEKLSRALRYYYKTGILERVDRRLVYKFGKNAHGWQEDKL
The conditions noted are these: protein: recombinant; tags: N-terminal GST; dsDNA, one strand shown. A digest of the protocol: as §1

A further assay addresses T12, ETV3 (Homo sapiens, UniProt P41162-2 1-143).
T12 sequence: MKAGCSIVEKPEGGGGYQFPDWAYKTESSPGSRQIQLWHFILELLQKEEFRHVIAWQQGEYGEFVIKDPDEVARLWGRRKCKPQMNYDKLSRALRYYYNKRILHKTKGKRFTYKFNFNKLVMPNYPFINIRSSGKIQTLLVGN
The conditions noted are these: protein: recombinant; tags: N-terminal GST; dsDNA, one strand shown. The essentials: as §1

In another assay the target is ETV6 (Homo sapiens, UniProt P41212 1-452). The conditions noted are these: protein: recombinant; tags: N-terminal GST; dsDNA, one strand shown. The essentials: as §1
Sequence of ETV6 (P41212 whole entry): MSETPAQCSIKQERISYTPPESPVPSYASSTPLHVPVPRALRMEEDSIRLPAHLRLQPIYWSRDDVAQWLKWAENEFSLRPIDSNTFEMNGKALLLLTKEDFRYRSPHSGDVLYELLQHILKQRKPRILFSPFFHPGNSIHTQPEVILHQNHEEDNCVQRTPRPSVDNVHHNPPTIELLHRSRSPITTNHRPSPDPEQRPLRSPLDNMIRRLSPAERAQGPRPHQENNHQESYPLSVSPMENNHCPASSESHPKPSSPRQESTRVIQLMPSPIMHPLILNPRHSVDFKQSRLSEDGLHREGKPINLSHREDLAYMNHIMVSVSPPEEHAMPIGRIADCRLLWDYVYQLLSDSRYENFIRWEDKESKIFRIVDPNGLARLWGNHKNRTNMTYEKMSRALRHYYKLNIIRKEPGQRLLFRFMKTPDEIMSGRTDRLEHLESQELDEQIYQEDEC

Sequence of ETV5 (P41161 whole entry): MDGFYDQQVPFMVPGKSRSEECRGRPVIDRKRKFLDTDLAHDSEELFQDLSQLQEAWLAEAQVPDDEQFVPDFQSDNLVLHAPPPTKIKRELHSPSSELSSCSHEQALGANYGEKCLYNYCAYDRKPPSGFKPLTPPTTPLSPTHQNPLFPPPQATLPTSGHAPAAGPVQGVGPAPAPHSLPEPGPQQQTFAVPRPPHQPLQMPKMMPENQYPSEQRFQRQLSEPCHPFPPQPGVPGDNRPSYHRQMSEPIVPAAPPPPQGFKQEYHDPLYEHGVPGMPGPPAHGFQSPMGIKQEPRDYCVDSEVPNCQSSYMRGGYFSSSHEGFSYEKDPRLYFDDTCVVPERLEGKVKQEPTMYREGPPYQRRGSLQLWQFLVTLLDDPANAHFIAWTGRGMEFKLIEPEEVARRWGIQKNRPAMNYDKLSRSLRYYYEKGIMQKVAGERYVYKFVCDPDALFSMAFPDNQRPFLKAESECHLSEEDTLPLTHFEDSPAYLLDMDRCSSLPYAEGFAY
Sequence of HSF1 (Q00613 whole entry): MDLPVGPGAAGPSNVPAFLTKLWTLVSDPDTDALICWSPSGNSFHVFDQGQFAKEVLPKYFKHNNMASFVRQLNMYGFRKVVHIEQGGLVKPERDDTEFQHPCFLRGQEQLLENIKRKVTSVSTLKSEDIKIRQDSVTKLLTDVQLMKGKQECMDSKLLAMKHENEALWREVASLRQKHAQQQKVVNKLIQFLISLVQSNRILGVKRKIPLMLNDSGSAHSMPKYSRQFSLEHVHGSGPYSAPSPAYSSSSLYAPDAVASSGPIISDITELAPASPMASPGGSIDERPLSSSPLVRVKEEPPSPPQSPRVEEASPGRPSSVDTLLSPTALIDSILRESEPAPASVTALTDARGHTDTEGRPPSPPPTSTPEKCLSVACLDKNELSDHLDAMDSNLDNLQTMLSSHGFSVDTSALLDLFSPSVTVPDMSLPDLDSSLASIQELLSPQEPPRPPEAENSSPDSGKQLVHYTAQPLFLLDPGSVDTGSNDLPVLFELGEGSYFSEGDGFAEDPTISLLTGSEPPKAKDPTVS
Sequence of CRX (O43186 whole entry): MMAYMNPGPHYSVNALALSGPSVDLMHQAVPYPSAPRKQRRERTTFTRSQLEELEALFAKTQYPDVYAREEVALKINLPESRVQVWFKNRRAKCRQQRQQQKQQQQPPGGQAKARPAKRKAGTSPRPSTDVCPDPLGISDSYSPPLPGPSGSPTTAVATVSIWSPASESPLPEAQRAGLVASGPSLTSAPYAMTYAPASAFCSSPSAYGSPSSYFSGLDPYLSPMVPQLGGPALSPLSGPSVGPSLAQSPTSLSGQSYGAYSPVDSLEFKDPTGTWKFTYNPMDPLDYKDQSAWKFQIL
Sequence of ETV1 (P50549 whole entry): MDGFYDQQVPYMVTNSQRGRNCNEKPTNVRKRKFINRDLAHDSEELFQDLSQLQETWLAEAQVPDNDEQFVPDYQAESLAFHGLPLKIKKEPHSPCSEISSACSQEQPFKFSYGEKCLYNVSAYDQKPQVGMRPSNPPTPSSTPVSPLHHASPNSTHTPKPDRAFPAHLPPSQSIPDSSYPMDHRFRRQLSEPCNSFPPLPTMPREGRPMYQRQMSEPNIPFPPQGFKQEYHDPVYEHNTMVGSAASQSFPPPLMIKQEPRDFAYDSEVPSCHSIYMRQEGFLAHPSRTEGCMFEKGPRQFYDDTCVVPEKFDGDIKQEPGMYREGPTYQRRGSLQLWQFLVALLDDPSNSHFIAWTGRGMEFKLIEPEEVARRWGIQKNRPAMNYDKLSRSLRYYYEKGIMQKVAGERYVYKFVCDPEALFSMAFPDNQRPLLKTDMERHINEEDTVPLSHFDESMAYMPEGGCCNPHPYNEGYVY
Sequence of ELF4 (Q99607 whole entry): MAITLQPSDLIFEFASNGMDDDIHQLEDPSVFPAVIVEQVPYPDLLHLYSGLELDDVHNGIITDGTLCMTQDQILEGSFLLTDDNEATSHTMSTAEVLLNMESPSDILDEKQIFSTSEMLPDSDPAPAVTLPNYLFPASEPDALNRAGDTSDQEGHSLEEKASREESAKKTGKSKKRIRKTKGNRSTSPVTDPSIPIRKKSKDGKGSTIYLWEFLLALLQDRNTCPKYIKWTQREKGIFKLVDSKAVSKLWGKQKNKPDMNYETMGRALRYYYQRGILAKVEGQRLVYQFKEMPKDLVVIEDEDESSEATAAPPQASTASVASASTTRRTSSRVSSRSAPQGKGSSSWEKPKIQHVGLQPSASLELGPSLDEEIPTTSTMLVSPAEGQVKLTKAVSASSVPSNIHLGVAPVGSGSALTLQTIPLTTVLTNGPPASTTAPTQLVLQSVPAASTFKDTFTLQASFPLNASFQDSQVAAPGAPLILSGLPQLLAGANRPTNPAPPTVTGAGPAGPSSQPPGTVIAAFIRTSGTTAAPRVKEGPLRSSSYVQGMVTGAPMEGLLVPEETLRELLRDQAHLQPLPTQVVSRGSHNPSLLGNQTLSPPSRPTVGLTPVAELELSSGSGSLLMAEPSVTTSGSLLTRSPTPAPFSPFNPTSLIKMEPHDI

With GCCCTA, the binding signal with FEV was 1.28 fold enrichment (6-mer frequency, TF over GST control); with ETV5 it was 1.16 fold enrichment (6-mer frequency, TF over GST control); in the assay with HSF1, 1.13 fold enrichment (6-mer frequency, TF over GST control); with SPIC, 1.18 fold enrichment (6-mer frequency, TF over GST control); with ELF4, 1.24 fold enrichment (6-mer frequency, TF over GST control); in the assay with ELK4 it was 1.24 fold enrichment (6-mer frequency, TF over GST control). Also, the binding signal was 1.06 fold enrichment (6-mer frequency, TF over GST control) with ETV2; 1.19 fold enrichment (6-mer frequency, TF over GST control) with ELF3; 1.27 fold enrichment (6-mer frequency, TF over GST control) with CRX; 1.06 fold enrichment (6-mer frequency, TF over GST control) in the assay with ETV1; 1.21 fold enrichment (6-mer frequency, TF over GST control) with ERF; 1.17 fold enrichment (6-mer frequency, TF over GST control) with ETV3L. The binding signal is 1.22 fold enrichment (6-mer frequency, TF over GST control) in the assay with ETS2; 1.21 fold enrichment (6-mer frequency, TF over GST control) with SPDEF; 1.12 fold enrichment (6-mer frequency, TF over GST control) in the assay with ETV7; 1.11 fold enrichment (6-mer frequency, TF over GST control) in the assay with ELF5; 1.18 fold enrichment (6-mer frequency, TF over GST control) in the assay with ETV3; 1.17 fold enrichment (6-mer frequency, TF over GST control) in the assay with ETV6.
